Only some compounds are listed: those with a hit (about 1.1% of all), similar ones and a draw of the others.
SRC1 inh: inhibits human SRC1 coactivator; HEK293 GAL4-SRC1 luciferase reporter, luminescence; 0.12% of 360,000 active; Q15788; AID 588354; inhibition, % at 3.6 µM;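 active means inhibition above the campaign mean plus 3 SD, with each screening campaign given its own cutoff, cut at about 60% in these data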;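 further: 0% = DMSO treated cells and 100% = gossypol at 36 µM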
Target sequence (Q15788 whole entry, looked up, the tested form may be a part): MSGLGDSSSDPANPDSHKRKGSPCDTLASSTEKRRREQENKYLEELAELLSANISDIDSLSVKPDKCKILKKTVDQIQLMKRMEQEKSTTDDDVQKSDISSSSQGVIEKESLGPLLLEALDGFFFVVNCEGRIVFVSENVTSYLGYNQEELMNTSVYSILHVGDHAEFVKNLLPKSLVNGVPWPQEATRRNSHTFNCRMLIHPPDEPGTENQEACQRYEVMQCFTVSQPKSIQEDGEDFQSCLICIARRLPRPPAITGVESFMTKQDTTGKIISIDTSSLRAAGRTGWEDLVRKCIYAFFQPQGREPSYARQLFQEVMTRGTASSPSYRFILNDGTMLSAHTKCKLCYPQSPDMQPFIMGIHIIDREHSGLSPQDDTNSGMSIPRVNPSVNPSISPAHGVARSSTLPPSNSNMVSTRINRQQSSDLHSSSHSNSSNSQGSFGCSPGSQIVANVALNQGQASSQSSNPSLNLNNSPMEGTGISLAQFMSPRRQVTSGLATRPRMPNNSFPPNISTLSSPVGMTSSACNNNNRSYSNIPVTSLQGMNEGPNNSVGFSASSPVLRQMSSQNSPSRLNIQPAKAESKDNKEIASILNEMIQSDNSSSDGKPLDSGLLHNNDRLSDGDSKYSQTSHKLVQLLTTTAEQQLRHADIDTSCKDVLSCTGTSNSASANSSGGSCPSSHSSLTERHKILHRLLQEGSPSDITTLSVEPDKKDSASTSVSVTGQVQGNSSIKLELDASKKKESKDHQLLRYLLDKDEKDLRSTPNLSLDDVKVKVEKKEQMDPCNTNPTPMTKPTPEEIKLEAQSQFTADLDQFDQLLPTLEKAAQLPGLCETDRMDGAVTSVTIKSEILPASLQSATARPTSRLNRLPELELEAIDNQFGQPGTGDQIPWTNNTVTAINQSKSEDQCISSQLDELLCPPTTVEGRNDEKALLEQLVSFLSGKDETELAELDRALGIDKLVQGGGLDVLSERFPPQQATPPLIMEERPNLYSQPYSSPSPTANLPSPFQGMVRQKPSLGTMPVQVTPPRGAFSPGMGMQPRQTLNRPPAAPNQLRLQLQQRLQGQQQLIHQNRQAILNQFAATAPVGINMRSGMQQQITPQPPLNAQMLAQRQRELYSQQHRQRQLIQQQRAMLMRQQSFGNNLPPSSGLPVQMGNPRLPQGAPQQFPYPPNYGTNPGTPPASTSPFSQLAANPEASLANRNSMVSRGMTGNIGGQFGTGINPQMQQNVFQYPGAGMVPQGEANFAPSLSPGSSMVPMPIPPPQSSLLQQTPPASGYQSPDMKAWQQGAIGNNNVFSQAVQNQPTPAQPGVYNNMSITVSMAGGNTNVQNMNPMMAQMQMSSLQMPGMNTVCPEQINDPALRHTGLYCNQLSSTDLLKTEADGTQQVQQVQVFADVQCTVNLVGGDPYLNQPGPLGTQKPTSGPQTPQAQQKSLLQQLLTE
LRH-1 inv ag: suppresses constitutive activity of human LRH-1. O00482. inhibition, % at 3.6 µM. AID 602396. 0.13% of 360,000 active. HEK293T StAR-luciferase reporter, LRH-1 transfected, 24 h;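 active means inhibition above the mean inhibition of all tested compounds plus 3 SD, cut at about 73% in these data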;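 further: 0% = DMSO wells and 100% = reporter-only cells lacking LRH-1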
Gli-Sufu block: Gli-Sufu pathway antagonism; Sufu-KO-LIGHT fibroblasts, Gli luciferase reporter luminescence; inhibition, % at 5 µM; 0.74% of 340,000 active; AID 588413;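 active means inhibition above about 55%, limit read from the data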;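 further: 0% = DMSO-treated cells and 100% = wells with medium but no cells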
SRC3 inh: inhibitors of human steroid receptor coactivator 3 (SRC3) | inhibition, % at 3.6 µM | 0.17% of 360,000 active | HEK293 GAL4-SRC3 luciferase reporter, luminescence | Q9Y6Q9;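 active means inhibition above a per-campaign cutoff, the mean of all compounds plus 3 SD, cut at about 60% in these data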;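 further: 0% = DMSO-treated cells and 100% = gossypol-treated cells at 36 µM; higher means less SRC3-driven luciferase light from the GAL4 reporter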
SRC2 inh: human SRC2 (NCOA2) inhibition; inhibition, % at 9 µM; 0.17% of 370,000 active; HEK293 GAL4-SRC2 luciferase reporter, luminescence; Q15596;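 active means inhibition above the mean inhibition of all tested compounds plus 3 SD, set per campaign, cut at about 52% in these data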;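 further: 0% = DMSO treated cells and 100% = cells given Gossypol at 36 µM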
Shn3 3UTR inh: inhibitors of Schnurri-3 3'UTR reporter in osteoblasts | Clone20 osteoblast Shn3 3'UTR firefly luciferase, 24 h | inhibition, % at 12.5 µM | 0.52% of 360,000 active | AID 588674;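 active means mean inhibition of at least 75% with every replicate also reaching 75%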;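 further: 0% = median of neutral control wells and 100% = pilot-screen positive control compound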
Gli-Sufu confirm: Gli-SUFU antagonism confirmation, single concentration; shares compounds with Gli-Sufu block; Sufu-KO-LIGHT cells, Gli luciferase reporter, luminescence; inhibition, % at 5 µM; 40% of 2,500 active; AID 602428;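 active means mean inhibition at 5 µM reaching about 45%, limit read from the data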;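 further: plate controls were DMSO-treated cells for no effect and wells lacking cells for full effect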
SufuKO cytotox: cytotoxic in Gli-SUFU antagonist counter-screen; shares compounds with Gli-Sufu block; Sufu-KO-LIGHT cells cytotoxicity, ATP luminescence; cytotoxicity, % at 5 µM; 32% of 2,500 active;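 active means mean cytotoxicity at 5 µM above about 25%, limit read from the data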;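 further: cells exposed to compound overnight for roughly 16 to 18 hours; plate controls were DMSO wells with cells for no effect and medium without cells for full effect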
Wnt3a counter: counter-screen for Gli-SUFU antagonists: Wnt3a reporter inhibition. shares compounds with Gli-Sufu block. Wnt-LIGHT cells, Wnt3a-driven luciferase reporter, luminescence. inhibition, % at 6.25 µM. 20% of 2,500 active;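 active means mean inhibition above about 25%, limit read from the data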
The depositor's hits bear a star; . = no result given.

SMILES	SRC1 inh	LRH-1 inv ag	Gli-Sufu block	SRC3 inh	SRC2 inh	Shn3 3UTR inh	Gli-Sufu confirm	SufuKO cytotox	Wnt3a counter
COc1cc(C)c(CN2CCC(n3nccc3NC(=O)C3CCOC3)CC2)cc1C (stereo unspecified)	-2.3	-7.1	59.4*	10.1	-15.4	18.7	14.0	7.3	-13.3
O=c1ccc(-c2ccc(S(=O)(=O)NCC3CCN(Cc4cccc(F)c4)CC3)s2)n[nH]1	2.3	0.5	59.2*	19.0	-14.6	-5.5	12.5	21.9	-4.8
CCOC(=O)C1CCCN(C2CCN(Cc3nc(Cc4ccccc4)no3)CC2)C1 (stereo unspecified)	15.7	20.3	50.0	11.7	12.0	-2.4	23.3	10.4	-28.6
NC(=O)CC(NC(=O)c1ccccc1)c1ccc(N2CCN(c3ccccc3)CC2)c([N+](=O)[O-])c1 (stereo unspecified)	0.7	12.6	37.5	5.9	5.6	48.0	.	.	.
O=C(CSc1cccc[n+]1[O-])CSc1cccc[n+]1[O-]	-0.7	-3.7	56.2*	-3.1	-38.3	15.0	15.4	9.7	0.5
CSc1cccc(N2CC(C(=O)NCCC3=CCCCC3)CC2=O)c1 (stereo unspecified)	-7.0	-43.4	-5.6	-2.3	1.1	-15.4	.	.	.
Oc1ccc(-c2csc(Nc3ccccn3)n2)cc1O	-158.7	-177.2	-18.2	-141.5	-51.0	-75.2	.	.	.
CCCCCCCOc1ccc(OC(=O)c2ccncc2)cc1	-14.5	-4.4	74.1*	0.1	-34.2	-33.3	63.1*	20.3	9.8
COc1cccc(N2CCN(S(=O)(=O)c3ccc4c(c3)oc(=O)n4C)CC2)c1	-7.7	4.3	7.8	17.1	-7.6	64.0	.	.	.
C=CCNC(=O)c1ccc(CN2CCC(Cc3ccccc3)CC2)cc1	-23.0	-17.4	55.9*	17.6	18.5	18.3	16.2	18.1	-5.9
CCOC(=O)[C@H]1[C@H]2COc3ccc(OC)cc3[C@@H]2N2C(=O)c3cc(OC)c(OC)cc3NC(=O)[C@@]12C	-2.1	6.6	98.8*	0.2	-37.1	3.1	17.7	-9.4	13.2
COc1cc(C(=O)NC2CCCCN(Cc3ccc(Cl)cc3)C2=O)cc(OC)c1OC (stereo unspecified)	.	.	.	.	29.7	.	.	.	.
CCCCCCCOc1ccc(OC(=O)c2cccnc2)cc1	-1.8	-0.3	74.2*	-26.9	-29.6	-2.3	60.4*	19.9	-8.4
CC(C)c1nnc(NC(=O)CCC(=O)N2CCN(Cc3ccc(F)cc3)CC2)s1	8.8	-4.9	-5.0	13.4	9.6	-1.6	.	.	.
CC(=O)NC(CCS(C)(=O)=O)C(=O)Nc1cc(C)ccc1C (stereo unspecified)	-4.8	-4.9	53.7	0.8	-29.8	-1.3	9.5	7.5	-10.7
C=CCN(CC#CCN(C)C(=O)c1cccn1C(=O)OC(C)(C)C)Cc1ccc(OC)cc1OC	.	.	.	.	35.0	.	.	.	.
COc1ccc(OC)c(S(=O)(=O)N2CCCCC2C(=O)N2CCN(c3ccc(F)cc3)CC2)c1 (stereo unspecified)	.	.	.	.	12.5	.	.	.	.
CCOC(=O)c1ccc(NC(=O)CSc2nnc(CNC(=O)c3ccccc3F)o2)cc1	5.5	33.4	95.6*	1.4	-10.7	-4.4	16.9	-8.8	11.5
CCOC(=O)CC[C@H]1CC[C@]2(CCCN(S(C)(=O)=O)C2)O1	.	.	.	.	-3.2	.	.	.	.
COc1cc(NS(=O)(=O)c2ccc(C)cc2C)cc(OC)c1OC	12.3	32.7	53.3	28.6	-9.7	83.5	50.4*	16.6	10.1
Cc1ccccc1CS(=O)(=O)Cc1ccc(C(=O)Nc2c(C)cccc2C)o1	.	.	.	.	-17.7	.	.	.	.
C[C@H](O)[C@@H]1CN2CCc3ccc(N4CCOCC4)cc3[C@@H]2C[C@@H]1N(C)C(=S)NCCc1ccccc1	.	.	.	.	3.1	.	.	.	.
C#CC1(O)C2C=C(OC)C(=O)C1C(c1ccccc1)C2C (stereo unspecified)	.	.	.	.	-35.6	.	.	.	.
CN(C)S(=O)(=O)c1cccc(C(=O)N/N=C\c2ccc(-c3ccccn3)cc2)c1	.	.	.	.	-12.7	.	.	.	.
CC(C)N1CCCCC(NC(=O)c2ccc(-c3ccccc3)cc2)C1=O (stereo unspecified)	.	.	.	.	-23.5	.	.	.	.
SMILES	SRC1 inh	LRH-1 inv ag	Gli-Sufu block	SRC3 inh	SRC2 inh	Shn3 3UTR inh	Gli-Sufu confirm	SufuKO cytotox	Wnt3a counter
O=c1oc2ccccc2cc1-c1ccc(O)cc1	-85.5	-45.5	-58.7	-95.4	-14.3	-50.3	.	.	.
O=C(C[C@H]1C/C=C\C[C@H](NC(=O)OCC2c3ccccc3-c3ccccc32)C(=O)OC[C@@H]2CCCN2C1=O)N[C@H](CO)Cc1ccccc1	-0.7	8.3	50.2	6.2	.	28.0	45.8*	11.4	-7.5
Cc1ccc(C)c(S(=O)(=O)N2CCN(C(=O)C3CCN(c4ncnc5sc(C)c(C)c45)CC3)CC2)c1	20.3	19.6	73.0*	20.5	41.1	89.3*	34.3	24.7	-10.8
COc1ccc(CCNc2ncnc3c2oc2ccccc23)cc1OC	25.0	50.3	73.3*	35.6	18.5	83.6	74.8*	28.1*	30.7*
COc1ccc(CCCC(=O)O)c(C)c1	-7.5	-12.0	95.1*	7.5	4.6	0.5	19.9	-10.9	16.6
COc1ccc(Cl)cc1C(Nc1cccnc1)c1ccc2cccnc2c1O (stereo unspecified)	22.1	1.9	-0.5	17.9	5.5	77.8	.	.	.
CCN(CC)c1ccc(/C=N/NC(=S)NC)c(O)c1	-37.5	-45.9	84.4*	-42.7	-24.3	5.3	24.9	20.7	-98.8
COc1ccc(NC(=O)C(Cl)=C(Cl)Cl)cn1	-22.2	-0.8	6.5	-10.2	23.4	9.0	.	.	.
c1ccc2c(c1)OCC(CNc1ncnc3sccc13)O2 (stereo unspecified)	19.5	42.4	75.7*	33.4	30.3	66.5	74.5*	20.5	22.4
CC1CCN(c2c(NCc3ccc(C(=O)N4c5ccccc5CC4C)cc3)c(=O)c2=O)CC1 (stereo unspecified)	-12.6	9.9	57.4*	-4.5	-20.7	44.6	56.9*	0.3	-34.8
Cc1cc(C([O-])=C(C(=S)Nc2ccc(F)cc2)[n+]2ccccc2)c(C)n1-c1ccc(F)cc1	-40.5	-31.4	4.8	-34.6	-28.8	-12.2	.	.	.
Cc1cc(NC(=O)CCS(=O)(=O)c2nc(-c3ccccc3)cc(C(F)(F)F)n2)no1	-28.5	-42.6	9.8	-43.0	16.9	65.0	.	.	.
CCCNC(=O)C[C@H]1CC[C@H]2[C@@H](COc3ccc(NC(=O)c4cncs4)cc3C(=O)N2C)O1	.	.	.	.	-26.4	.	.	.	.
COc1ccc(N2CCCN(CC(=O)Nc3ccc(Cl)c(Cl)c3)CC2)cc1	.	.	.	.	-1.9	.	.	.	.
